We go through 35 molecules from PubChem BioAssay (Tox21).

Several values for one entry are separate records, joined by “and”; a condition that tells them apart may be missing. Identical values can stand only once. Inconclusive results are not listed. Values without a mark were called inactive. Activity calls are given as the source filed them. Unless noted, calls come from the whole dose curve; as a rule, active = well fitted cell-killing curve with a large enough effect in the repeat runs; inconclusive = weak or mixed curves, or effect the other way; inactive = flat fitted curve, though single readings scatter.
% is set by controls: 0 for no effect and ±100 for the full control effect; potency is the fitted concentration of half-maximal effect.

The first assay in a line: qHTS assay to identify small molecule antagonists of the estrogen receptor alpha (ER-alpha) signaling pathway using the BG1 cell line (AID 743080; calls by dose curve;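 note: BG1 cells stimulated with 17beta-estradiol alongside compound; nearly all actives have a fitted effect of over 25% in size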). Particulars: BG1Luc4E2 ERE-luciferase antagonist mode, luminescence; series mostly up to 70.3 µM; activity change, negative = inhibition: at the top concentration. In short, it runs like this:
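After 5 days in phenol-red-free 10% charcoal-stripped FBS medium, BG1-Luc-4E2 cells were seeded, left 24 h at 37 C, co-treated with compounds and 17beta-estradiol for 21.5 h, then assayed for viability and luciferase.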
For the molecule `Cc1cc(O)c2c(c1)O[C@@]1(C)CC[C@H]3C(C)(C)CCCC34CO[C@@H]2[C@H]41` (stereo partly drawn), the Potency is 26.6 µM (active). In the case of `CCN(CC)CCC(=O)N1c2ccccc2Sc2ccc(C(F)(F)F)cc21`, the “activity change, negative = inhibition” value was 3.8%.

Regarding `CN1CCN(CCC=C2c3ccccc3Sc3ccc(S(=O)(=O)N(C)C)cc32)CC1`, the “activity change, negative = inhibition” value was -8.45%. Regarding `CCN(CC)CCC(=O)N1c2ccccc2Sc2ccc(Cl)cc21`, the “activity change, negative = inhibition” value was 5.99%.

Turning to `CN(C)CCCN1c2ccccc2C(C)(C)c2ccccc21`, the “activity change, negative = inhibition” value is -11.6%. `CC1(S(=O)(=O)O)CC(=O)c2ccccc2C1=O` (stereo not drawn): the Potency was 33.5 µM (active).

In the case of `CCc1ccc2c(c1)N(CC(C)CN(C)C)c1ccccc1S2` (stereo not drawn), the “activity change, negative = inhibition” value was 3.9%. The same measure, in the same setting: for `OC[C@H]1OC([S-])[C@H](O)[C@@H](O)[C@@H]1O.[Au+]` (stereo partly drawn) the value was 4.35%. For the molecule `C=C1C(=C/C=C2\CCC[C@]3(C)[C@@H]([C@H](C)CCCC(C)(C)O)CC[C@@H]23)C[C@@H](O)C[C@@H]1O`, the Potency is 29.8 µM (active). Turning to `CC1=C(/C=C/C(C)=C/C=C/C(C)=C/C(=O)Oc2c(C)c(C)c3c(c2C)CC[C@@](C)(CCC[C@H](C)CCC[C@H](C)CCCC(C)C)O3)C(C)(C)CCC1`, the Potency was 7.5 µM (active). Regarding `CC(CN1c2ccccc2Sc2ccc(S(=O)(=O)N(C)C)cc21)N(C)C` (stereo not drawn), the “activity change, negative = inhibition” value is 9.41%. Consider `C=C1C(=O)O[C@H]2[C@H]1CC/C(C)=C\CC[C@@]1(C)O[C@@H]21`, for which the “activity change, negative = inhibition” value was 2.19%. Same read-out and setting: for `CC(C)(C)NC[C@H](O)COc1ccccc1C1CCCC1` the value was 18.3% [at 32.5 µM]. As to `CC(=O)Oc1cc(C)c(OC(C)=O)c2ccccc12`, the “activity change, negative = inhibition” value is -17.3%. Consider `C[C@@H]1CCC2[C@@H](C)[C@@H](O)O[C@@H]3O[C@@]4(C)CC[C@@H]1[C@@]23OO4` (stereo partly drawn), for which the “activity change, negative = inhibition” value was 1.82%. Still for that read-out and setting: for `CN1CCN(CCCN2c3ccccc3Sc3ccccc32)CC1` the value was -0.437%.

Take `Clc1cc(Cl)c(OCC#CI)cc1Cl`: the Potency was 33.5 µM (active). Take `C[C@H]1[C@@H](OC(=O)CCC(=O)O)O[C@@H]2OC3(C)CC[C@H]4[C@H](C)CC[C@@H]1[C@@]24OO3`: the “activity change, negative = inhibition” value was -11.6%. On to `CCN(CC)c1ccc(C(=C2C=CC(=[N+](CC)CC)C=C2)c2ccccc2)cc1`, for which the Potency is 5.96 µM (active). Take `CN1CCCC(CN2c3ccccc3Sc3ccccc32)C1` (stereo not drawn): the “activity change, negative = inhibition” value is -0.306%.

A short description of another assay: qHTS assay to identify small molecule antagonists of the estrogen receptor alpha (ER-alpha) signaling pathway using the BG1 cell line - cell viability counter screen (AID 743081).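 Note: compound given together with 17beta-estradiol as the ER stimulus; nearly all actives have a fitted effect of over 45% in size.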 The settings on record: BG1Luc4E2 viability, CellTiter-Fluor, 22 h; series mostly up to 70.3 µM; activity change, negative = cytotoxicity: at the top concentration. On the technique in general: qHTS replaces the single test concentration by a dilution series.
As to `Cc1cc(O)c2c(c1)O[C@@]1(C)CC[C@H]3C(C)(C)CCCC34CO[C@@H]2[C@H]41` (stereo partly drawn), the “activity change, negative = cytotoxicity” value was -0.575%.

On to `CCN(CC)CCC(=O)N1c2ccccc2Sc2ccc(C(F)(F)F)cc21`, for which the “activity change, negative = cytotoxicity” value was -15.7%.

As to `C=C1CC[C@@H]2[C@](C)(CO)[C@H](O)CC[C@@]2(C)[C@@H]1C/C=C1/C(=O)OC[C@H]1O`, the “activity change, negative = cytotoxicity” value is 2.04%. Turning to `CC(=O)[C@]1(O)Cc2c(O)c3c(c(O)c2[C@@H](O[C@H]2C[C@H](N)[C@H](O)[C@H](C)O2)C1)C(=O)c1c(O)cccc1C3=O`, the Potency is 18.8 µM (active) and 23.7 µM (active). For `CC(C)N=c1cc2n(-c3ccc(Cl)cc3)c3ccccc3nc-2cc1Nc1ccc(Cl)cc1`, the Potency is 11.4 µM (active). As for `COc1ccc(C2NC(=S)N3C(c4ccc(OC)c(OC)c4)NC(=S)N23)cc1OC` (stereo not drawn), the “activity change, negative = cytotoxicity” value was -2.39%. In the case of `CO[C@H]1C[C@H](O[C@H]2[C@H](C)O[C@@H](O[C@@H]3/C(C)=C/C[C@@H]4C[C@@H](C[C@]5(C=C[C@H](C)[C@@H](C6CCCCC6)O5)O4)OC(=O)[C@@H]4C=C(C)[C@@H](O)[C@H]5OC/C(=C\C=C\[C@@H]3C)[C@]54O)C[C@@H]2OC)O[C@@H](C)[C@@H]1O`, the Potency is 21.1 µM (active). Take `CN(C)CCCN1c2ccccc2C(C)(C)c2ccccc21`: the “activity change, negative = cytotoxicity” value is -3.45%. For `C=C1CC[C@H](O)CC1=C/C=C1\CCC[C@]2(C)[C@@H]([C@H](C)CC[C@@H](O)C(C)(C)O)CC[C@@H]12`, the “activity change, negative = cytotoxicity” value was -8.39%. On the same count and under the same terms, for `CN(C)C(=O)CCSC(SCCC(=O)O)c1cccc(/C=C/c2ccc3ccc(Cl)cc3n2)c1` (stereo not drawn) the value was -1.17%. On the same count and under the same terms, for `CC1(S(=O)(=O)O)CC(=O)c2ccccc2C1=O` (stereo not drawn) the value was -16.8%; for `CCc1ccc2c(c1)N(CC(C)CN(C)C)c1ccccc1S2` (stereo not drawn), 5.93%.

As for `OC[C@H]1OC([S-])[C@H](O)[C@@H](O)[C@@H]1O.[Au+]` (stereo partly drawn), the “activity change, negative = cytotoxicity” value was 0.745%.

Take `C=C1C(=C/C=C2\CCC[C@]3(C)[C@@H]([C@H](C)CCCC(C)(C)O)CC[C@@H]23)C[C@@H](O)C[C@@H]1O`: the Potency is 2.37 µM (active). Consider `C#C[C@]1(O)CC[C@H]2[C@@H]3CCC4=C/C(=N/O)CC[C@@H]4[C@H]3CC[C@@]21CC`, for which the “activity change, negative = cytotoxicity” value is 5.45%.

As for `CCN(CC)CCOc1ccc(-c2nc3cc(Cl)ccc3s2)cc1`, the “activity change, negative = cytotoxicity” value is -8.24%. Same read-out and setting: for `CC1=C(/C=C/C(C)=C/C=C/C(C)=C/C(=O)Oc2c(C)c(C)c3c(c2C)CC[C@@](C)(CCC[C@H](C)CCC[C@H](C)CCCC(C)C)O3)C(C)(C)CCC1` the value was 0.225%. The same measure, in the same setting: for `CC(CN1c2ccccc2Sc2ccc(S(=O)(=O)N(C)C)cc21)N(C)C` (stereo not drawn) the value was 8.09%.

As to `COc1ccc(C[C@H](N)C(=O)N[C@H]2[C@@H](O)[C@H](n3cnc4c(N(C)C)ncnc43)O[C@@H]2CO)cc1`, the Potency was 21.1 µM (active). For `C=C1C(=O)O[C@H]2[C@H]1CC/C(C)=C\CC[C@@]1(C)O[C@@H]21`, the “activity change, negative = cytotoxicity” value was -0.33%. The same measure, in the same setting: for `CC(=O)Oc1cc(C)c(OC(C)=O)c2ccccc12` the value was -11.8%; for `C=C1CC[C@H](O)CC1=C/C=C1\CCC[C@]2(C)[C@@H]([C@H](C)CCCC(C)(C)O)CC[C@@H]12`, -27.4%; for `OCCN1CCN(CC/C=C2/c3ccccc3Sc3ccc(Cl)cc32)CC1`, -0.632% [at 32.5 µM]. Consider `CCCCCCOc1ccc(C(=N)N(CCCC)CCCC)c2ccccc12`, for which the Potency was 33.5 µM (active). On to `Clc1cc(Cl)c(OCC#CI)cc1Cl`, for which the “activity change, negative = cytotoxicity” value was -0.629%. For `CCCCC(=O)OCC(=O)[C@]1(O)Cc2c(O)c3c(c(O)c2[C@@H](O[C@H]2C[C@H](NC(=O)C(F)(F)F)[C@H](O)[C@H](C)O2)C1)C(=O)c1c(OC)cccc1C3=O`, the Potency was 23.7 µM (active). As for `CN1CCCC(CN2c3ccccc3Sc3ccccc32)C1` (stereo not drawn), the “activity change, negative = cytotoxicity” value was 3.39%. Consider `S=C1SCN(Cc2ccccc2)CN1Cc1ccccc1`, for which the “activity change, negative = cytotoxicity” value is -1.28%.
